Consider 40 molecules from PubChem BioAssay (NCI).

The panel holds about 83,000 compounds, 20% with a hit somewhere; the sample as a whole holds those more often.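 Single-concentration screen, 48 h exposure, 96-well plates. Endpoint: percent growth. Below 10 = active.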 A number with no mark means an inactive call. Activity calls are given as the source filed them.

In this assay the test system is MCF7 breast. The assay is described as follows: NCI-60 one-dose screen, 48 h (100 = growth as untreated, 0 = no growth, -100 = all killed). Particulars: 10 µM unless noted. As to the method: Growth inhibition of the MCF7 human tumor cell line is measured as a screen for anti-cancer activity. Cells are grown in 96 well plates and exposed to the test compound for 48 hours. Compounds are tested at a single concentration, which is 10^-5 M for most compounds. The reported endpoint is percent growth (GI% or GIPRCNT), where numbers from 0 - 100% represent growth inhibition, and numbers from -100% - 0 represent cell death. For example, a value of 40 represents 60% growth inhibition. A value of 0 means no net growth occurred over the course of the experiment. A value of -40 indicates 40% of cells at the beginning of the experiment died by the end of the experiment. A value of -100 means all cells are dead at the end of the experiment.
NCI-60 Human Tumor Cell Lines Screen was performed using the standard one-dose NCI protocol, which is described in more detail at https://dtp.cancer.gov/discovery_development/nci-60/default.htm.
Compounds with GIPRCNT values below 10 were considered active. Activity score was based on GIPRCNT using the following formula: […]
Score is 0 for GIPRCNT values of 100 or above, 50 for GIPRCNT values of 0, and 100 for GIPRCNT values of -100.
Turning to `CC(C)c1c(C(=O)Nc2ccccc2)c(-c2ccccc2)c(-c2ccc(F)cc2)n1CC[C@@H]1CC=CC(=O)O1`, the growth was -22.8% (active).

Consider `O=C1CC(c2nc3ccccc3[nH]2)CN1C1CCCCC1` (stereo not given), for which the growth is 89.7%.

Take `CCn1cc2c(cc1=O)-c1nc3ccccc3c3ccnc(c13)C2=O`: the growth was 29.6%.

With `CN1CCN(Cc2ccc(NC(=O)c3[nH]ncc3Nc3ccnc4ccsc34)cc2)CC1`, the growth is 12.9%.

Take `O=C1C=CC(=O)c2c1nc1n2CCCC1`: the growth was 57.8%.

On to `O=[N+]([O-])c1cccc(-c2nc3sccn3c2-c2ccnc(NCCCNS(=O)(=O)c3ccc(F)cc3)n2)c1`, for which the growth is -8.37% (active).

As to `C[C@@H]1CC[C@@H]2[C@@H]1[C@H](OC(=O)/C=C/c1ccccc1)[C@]1(c3ccccc3)C[C@@H](OC(=O)CO)[C@@]2(C)O1`, the growth is 84.3%.

Turning to `O=S(=O)(Nc1ccc(F)c(Cl)c1)c1ccc(-c2cnc(C3CC3)o2)cc1`, the growth is 15.5%.

On to `O=C(CN1CCN(c2cc3c(cc2F)c(=O)c(C(=O)O)cn3C2CC2)CC1)Nc1nc(-c2ccccc2)cs1`, for which the growth is 86.8%.

In the case of `Cn1cc(-c2csc(-c3cn(C)c4ncccc34)n2)c2ccccc21`, the growth is 13%.

`CCCCCCCCCC(=O)Oc1ccc(/C(=C(/C)c2ccccc2)c2ccc(OCCN3CCCC3)cc2)cc1`: the growth is -14.1% (active).

Consider `COc1c2ccccc2c(OC)c2[nH]c(=O)ccc12`, for which the growth was 42.2%.

For `CN1CCN(Cc2ccc(NC(=O)c3[nH]ncc3Nc3ncnc4[nH]ccc34)cc2)CC1`, the growth is 9.25% (active).

For the molecule `Cc1ccc(/C=C2\Oc3cc(OCC(=O)c4ccc(Cl)cc4)ccc3C2=O)cc1`, the growth is 119%.

For the molecule `COc1ccc(C(=O)/C=C/c2cc3ccccc3[nH]c2=O)cc1`, the growth was 15%.

Consider `COc1cccc(/C=C2/C(=O)N(Cc3ccco3)SC2=S)c1OC`, for which the growth was 47.3%.

In the case of `COCCCNc1nc(NC(=O)c2ccc(F)cc2C)cc(-c2cccnc2)n1`, the growth is 103%.

Regarding `COc1ccc(C2CC(=O)Nc3c2c(C)nn3-c2nc3ccccc3[nH]2)cc1` (stereo not given), the growth is 91.6%.

Take `O=C1Nc2ccccc2/C1=C/C(=N/c1nnc(-c2ccccc2)s1)c1ccccc1`: the growth was 36.9%.

On to `N#Cc1c2c(nc3n[nH]c(N)c13)CCCC2`, for which the growth is 110%.

In the case of `C=CCSc1nnc(-c2ccc(C(C)(C)C)cc2)n1-c1cccc(C(F)(F)F)c1`, the growth was 12.1%.

Take `CC1=CC(=O)CC(C)(C)[C@@]1(O)/C=C/[C@@H](C)O`: the growth is 84.6%.

On to `N=c1c2ccccc2nc2n1CCCCC2`, for which the growth is 99.4%.

As for `COc1ccc2c(c1)C(=O)/C(=C/c1cccc(OCC(=O)Nc3nc4c(s3)CCCC4)c1)O2`, the growth was 21.9%.

As to `C[C@]12C[C@@H](c3ccoc3)OC(=O)[C@@H]1CC[C@]1(C)[C@@H]2CC[C@@H](O)[C@]1(C)O`, the growth is 108%.

Take `CS(=O)(=O)c1c(Nc2ccccc2)n[nH]c1N`: the growth is 101%.

For `Cn1c2c(Cl)c(Cl)ccc2c2ccn3c(=O)c4ccccc4nc3c21`, the growth was 96.2%.

Consider `Cc1ccc(SCN2CCN(c3cccc(Cl)c3)CC2)cc1`, for which the growth was 85.2%.

In the case of `O=C1Nc2c(ccc(Cl)c2Cl)/C1=C/c1cc(Br)c(O)c(Br)c1`, the growth is 52.8%.

As to `O=S(=O)(Nc1ccc(Cl)cc1Cl)c1ccc(-c2cnc(C3CC3)o2)cc1`, the growth was 15.3%.

`COc1ccc2nc3cc(Cl)ccc3c(NCCNCC(O)CO)c2c1` (stereo not given): the growth was 9.17% (active).

As to `CC1CN(Cc2ccco2)C(=S)N(c2ccccc2)C1=O` (stereo not given), the growth is 102%.

On to `C[C@H](CCC(=O)O)[C@H]1CC[C@H]2[C@@H]3CC[C@@H]4/C(=C\c5ccco5)C(=O)/C(=C\c5ccco5)C[C@]4(C)[C@H]3CC[C@]12C`, for which the growth is 32.5%.

`COc1ccc(CCN2CC=Cn3c2nc2ccccc2c3=O)cc1`: the growth was 18.9%.

`COc1ccc(-c2cc(-c3cccnc3)nc3sc4c(=O)n(-c5ccc(C)cc5)nnc4c23)cc1OC`: the growth is 99.7%.

For `COc1ccc(-c2cc(C(=O)N=Nc3c(O)[nH]c4ccccc34)no2)cc1`, the growth is 95.1%.

Turning to `Cn1cc(-c2nc(-c3c[nH]c4ccccc34)cs2)c2cccnc21`, the growth was 14.7%.

With `CC(C)n1cc2c(N)ncnc2n1`, the growth is 102%.

With `Nc1nc2c(c3ncccc13)C(c1ccc(Cl)c(Cl)c1)Cc1ncccc1-2` (stereo not given), the growth is 12.2%.

With `Cn1cc(-c2ccc(-c3cn(C)c4ncccc34)[nH]2)c2cccnc21`, the growth was 75.2%.
